Assay results reported in the supplement of paper PMC6555819.

tested on: VDR:RXRa (NR concentration 270 nM, RXRa partner concentration 90 nM); test: PBM binding z-score (relative to random genomic background probes); higher = stronger binding; sequences stand for … in GC…GCGATTGACAGCGTAGAATGAAGG
Procedure, shortened: (§1)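 Binding z-scores take random background probes as their reference. They come from custom Agilent 4×180K protein-binding microarrays incubated 1 h with ligand-free nuclear receptor dimers, with antibodies against each partner (one per run) detecting binding. Scanned fluorescence was regression-normalized.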

**Q.** Which PBM binding z-score does the source give for CCTCGGAGGACAGAAGGTCAGAACTGTCCGCTTT here?
**A.** 0.995

**Q.** With CCTTACGGGTCAAGGTTATAGCGCGGGTGGTACG as the sequence, how does the PBM binding z-score read?
**A.** 3.22

**Q.** How did the PBM binding z-score turn out when CCGACTGGGGCAGAAAGGTTTCCATACCATCCGG was run?
**A.** -0.642

**Q.** For TTACCAAGGTGAAAGGTTGTTGATGCACGCCTTG, which PBM binding z-score is on record?
**A.** 1.15

**Q.** GCAGACAGGTAAAACGCAGGTAACTCAGGGTGGC was tested. Which PBM binding z-score did it give?
**A.** -0.484

**Q.** Which PBM binding z-score does the source give for AGTCAAAGTTCATGACGAGGTAACGTAAAGCACG here?
**A.** 4.64

**Q.** With ATATGTAGGTTAATGGTCATTCAGGTTGGTTCGC as the sequence, how does the PBM binding z-score read?
**A.** 1.32

**Q.** ACTATTAGTTGAGACAAGGGCAACCGATAGGTTG was tested. Which PBM binding z-score did it give?
**A.** 0.191

**Q.** Which PBM binding z-score does the source give for CCGACTGGGGCATAAAGTTACCATAAGCCAGCCC here?
**A.** -0.432

**Q.** How did the PBM binding z-score turn out when CGTCCACGGTCATAGGAGGTCAGTGAAGACAGAT was run?
**A.** 3.27

**Q.** Which PBM binding z-score does the source give for TAGCCTTGGTCATGGGCCAGTATACCACGCGAAC here?
**A.** -0.347

**Q.** TCTGCTAGGTCAACGATGATCAGCTAATCTGCTA was tested. Which PBM binding z-score did it give?
**A.** 1.17

**Q.** How did the PBM binding z-score turn out when CCAGACAGGTGAAAGGTACCTCAGTCTGGTACGC was run?
**A.** 0.0967

**Q.** For ATATGTAGGTTATCGGGTTATTCAGTTTGCGCAT, which PBM binding z-score is on record?
**A.** 3.47

**Q.** Which PBM binding z-score does the source give for TCTTGTAGATCAAAGGATAAGAAAGCCGAAGCCT here?
**A.** 0.22

**Q.** Which PBM binding z-score does the source give for TCTTGTAGATCAGCAGGTTAAGGAAGCTGGCCAA here?
**A.** 0.37

**Q.** Which PBM binding z-score does the source give for GTGACTGGGGCAAAGCAGGTTACCATAAGGTTGG here?
**A.** 0.488

**Q.** With ACAGACAGGTCAGTGAAGGTAACTCAGCTGGACG as the sequence, how does the PBM binding z-score read?
**A.** 1.41

**Q.** How did the PBM binding z-score turn out when ACTATTAGTTGACTTAGGGAAACCGATACGACGC was run?
**A.** 0.0698

**Q.** Which PBM binding z-score does the source give for CCGTACGGGTCACGAGGTTATAGCACGACGAGCG here?
**A.** 5.23

**Q.** How did the PBM binding z-score turn out when TCAAGTTGGTCACGGAGGTCACACACGACGGGTA was run?
**A.** 5.67

**Q.** CCAGACGGGTGAAAGGTAACTCAGTCTGGTACGC was tested. Which PBM binding z-score did it give?
**A.** 0.319

**Q.** Which PBM binding z-score does the source give for CGTCCAAGGTCATAGAAGGTCAGTGAAGACAGAT here?
**A.** 6.34

**Q.** With CCTACTGGGCCATTCAGAGGTCATTGACCATATG as the sequence, how does the PBM binding z-score read?
**A.** 3.83

**Q.** Which PBM binding z-score does the source give for ACTGACAGGTGAGTGAAGGTAACTCAGCTGGACG here?
**A.** -0.322

**Q.** Which PBM binding z-score does the source give for ATACCAAGGTGGTCGTGAGGTCGTTGATACTAAC here?
**A.** 2.79

**Q.** For AGTACGAGGGCACGCTGAGTTGATAGCAGAGTAG, which PBM binding z-score is on record?
**A.** 2.29

**Q.** How did the PBM binding z-score turn out when TCGAGTAGGTTACCACTGGGGCATTCAGCTTTCT was run?
**A.** -0.368

**Q.** How did the PBM binding z-score turn out when AGTACAGGGTCACTAGGCCAGAGTAGGTACGAAT was run?
**A.** 3.83

**Q.** CCTCGGAGGACAGTAGGTCAGAGCTGTCCGCTTT was tested. Which PBM binding z-score did it give?
**A.** -0.11

**Q.** Which PBM binding z-score does the source give for AATACAGGGTCACTAGGCCGGAGTAGGTACGAAT here?
**A.** 4.11

**Q.** For TCTGCTAGGTCAGCTGGTCAGCTAACGAGCTGCC, which PBM binding z-score is on record?
**A.** 0.12

**Q.** GCTAGCAGGCCATCTGGGTCACTCAATGACGGGC was tested. Which PBM binding z-score did it give?
**A.** 1.04

**Q.** With TGAATGAGGTTAAAAATCAGGGAACGTGGCGTCG as the sequence, how does the PBM binding z-score read?
**A.** 0.855

**Q.** With GTACTAAGGTGAATAGGTCGTTGATGAGTAGGCG as the sequence, how does the PBM binding z-score read?
**A.** 1.24

**Q.** For TCATATAGGTAATAGAGGTGAAAGTCGGCATCTA, which PBM binding z-score is on record?
**A.** 2.08

**Q.** TCTAGTAGATCAATAGAGGTTAAGAAAGTGCGCT was tested. Which PBM binding z-score did it give?
**A.** 1.84

**Q.** Which PBM binding z-score does the source give for CCTACTGGGCCAAAGGTCATTCATTCCAATGCTC here?
**A.** 4.67

**Q.** Which PBM binding z-score does the source give for AGTCAAAGTTCACTAAGTAACGTAAGATTCAGCT here?
**A.** 3.9

**Q.** Which PBM binding z-score does the source give for ACTAGCAGACCAAGGGTCACTCAAGATTAGTCCG here?
**A.** 2.58

tested on: VDR homodimer (NR concentration 270 nM); test: as above
Procedure, shortened: as §1

**Q.** How did the PBM binding z-score turn out when CCTCGGAGGACAGAAGGTCAGAACTGTCCGCTTT was run?
**A.** 0.761

**Q.** CCTTACGGGTCAAGGTTATAGCGCGGGTGGTACG was tested. Which PBM binding z-score did it give?
**A.** 1.52

**Q.** With CCGACTGGGGCAGAAAGGTTTCCATACCATCCGG as the sequence, how does the PBM binding z-score read?
**A.** -0.664

**Q.** How did the PBM binding z-score turn out when TTACCAAGGTGAAAGGTTGTTGATGCACGCCTTG was run?
**A.** 0.0809

**Q.** Which PBM binding z-score does the source give for GCAGACAGGTAAAACGCAGGTAACTCAGGGTGGC here?
**A.** -0.545

**Q.** AGTCAAAGTTCATGACGAGGTAACGTAAAGCACG was tested. Which PBM binding z-score did it give?
**A.** 4.11

**Q.** How did the PBM binding z-score turn out when ATATGTAGGTTAATGGTCATTCAGGTTGGTTCGC was run?
**A.** 1.34

**Q.** ACTATTAGTTGAGACAAGGGCAACCGATAGGTTG was tested. Which PBM binding z-score did it give?
**A.** 0.496

**Q.** CCGACTGGGGCATAAAGTTACCATAAGCCAGCCC was tested. Which PBM binding z-score did it give?
**A.** -0.27

**Q.** Which PBM binding z-score does the source give for CGTCCACGGTCATAGGAGGTCAGTGAAGACAGAT here?
**A.** 1.18

**Q.** For TAGCCTTGGTCATGGGCCAGTATACCACGCGAAC, which PBM binding z-score is on record?
**A.** -0.715

**Q.** Which PBM binding z-score does the source give for TCTGCTAGGTCAACGATGATCAGCTAATCTGCTA here?
**A.** -0.153

**Q.** For CCAGACAGGTGAAAGGTACCTCAGTCTGGTACGC, which PBM binding z-score is on record?
**A.** -0.438

**Q.** ATATGTAGGTTATCGGGTTATTCAGTTTGCGCAT was tested. Which PBM binding z-score did it give?
**A.** 2.11

**Q.** How did the PBM binding z-score turn out when TCTTGTAGATCAAAGGATAAGAAAGCCGAAGCCT was run?
**A.** -0.298

**Q.** With TCTTGTAGATCAGCAGGTTAAGGAAGCTGGCCAA as the sequence, how does the PBM binding z-score read?
**A.** -0.598

**Q.** GTGACTGGGGCAAAGCAGGTTACCATAAGGTTGG was tested. Which PBM binding z-score did it give?
**A.** 0.275

**Q.** With ACAGACAGGTCAGTGAAGGTAACTCAGCTGGACG as the sequence, how does the PBM binding z-score read?
**A.** -0.256

**Q.** ACTATTAGTTGACTTAGGGAAACCGATACGACGC was tested. Which PBM binding z-score did it give?
**A.** 0.262

**Q.** With CCGTACGGGTCACGAGGTTATAGCACGACGAGCG as the sequence, how does the PBM binding z-score read?
**A.** 1.75

**Q.** How did the PBM binding z-score turn out when TCAAGTTGGTCACGGAGGTCACACACGACGGGTA was run?
**A.** 3.44

**Q.** With CCAGACGGGTGAAAGGTAACTCAGTCTGGTACGC as the sequence, how does the PBM binding z-score read?
**A.** -0.582

**Q.** CGTCCAAGGTCATAGAAGGTCAGTGAAGACAGAT was tested. Which PBM binding z-score did it give?
**A.** 4

**Q.** How did the PBM binding z-score turn out when CCTACTGGGCCATTCAGAGGTCATTGACCATATG was run?
**A.** 3.34

**Q.** With ACTGACAGGTGAGTGAAGGTAACTCAGCTGGACG as the sequence, how does the PBM binding z-score read?
**A.** -0.23

**Q.** ATACCAAGGTGGTCGTGAGGTCGTTGATACTAAC was tested. Which PBM binding z-score did it give?
**A.** 3.47

**Q.** With AGTACGAGGGCACGCTGAGTTGATAGCAGAGTAG as the sequence, how does the PBM binding z-score read?
**A.** 2.17

**Q.** With TCGAGTAGGTTACCACTGGGGCATTCAGCTTTCT as the sequence, how does the PBM binding z-score read?
**A.** -0.613

**Q.** For AGTACAGGGTCACTAGGCCAGAGTAGGTACGAAT, which PBM binding z-score is on record?
**A.** 2.39

**Q.** For CCTCGGAGGACAGTAGGTCAGAGCTGTCCGCTTT, which PBM binding z-score is on record?
**A.** -0.282

**Q.** Which PBM binding z-score does the source give for AATACAGGGTCACTAGGCCGGAGTAGGTACGAAT here?
**A.** 2.61

**Q.** Which PBM binding z-score does the source give for TCTGCTAGGTCAGCTGGTCAGCTAACGAGCTGCC here?
**A.** -1.3

**Q.** With GCTAGCAGGCCATCTGGGTCACTCAATGACGGGC as the sequence, how does the PBM binding z-score read?
**A.** 0.262

**Q.** Which PBM binding z-score does the source give for TGAATGAGGTTAAAAATCAGGGAACGTGGCGTCG here?
**A.** 0.4

**Q.** For GTACTAAGGTGAATAGGTCGTTGATGAGTAGGCG, which PBM binding z-score is on record?
**A.** 0.722

**Q.** With TCATATAGGTAATAGAGGTGAAAGTCGGCATCTA as the sequence, how does the PBM binding z-score read?
**A.** 0.435

**Q.** TCTAGTAGATCAATAGAGGTTAAGAAAGTGCGCT was tested. Which PBM binding z-score did it give?
**A.** 0.312

**Q.** CCTACTGGGCCAAAGGTCATTCATTCCAATGCTC was tested. Which PBM binding z-score did it give?
**A.** 3.3

**Q.** How did the PBM binding z-score turn out when AGTCAAAGTTCACTAAGTAACGTAAGATTCAGCT was run?
**A.** 3.4

**Q.** ACTAGCAGACCAAGGGTCACTCAAGATTAGTCCG was tested. Which PBM binding z-score did it give?
**A.** 1.2
